# The supplement of paper PMC7858590
# Values joined by “and” are separate entries in the source; they are usually repeats but may differ in a detail not shown here. Equal entries are not always repeated.
# Test system: human monocyte-derived macrophages (polarized)
# Assay: cell shape (eccentricity) Z-score vs DMSO control; higher = more elongated, M2-like morphology
# Settings: 5 µM; 24 h; macrophage state: M1-polarized (IFNg + TNFa), cytokines present during treatment
# Description: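 Primary-screen hits were rescreened on polarized hMDMs with the differentiating cytokines (IL-4 + IL-13 or IFNg + TNFa) kept in the medium during treatment with compound at 5 uM for 24 h. The eccentricity Z-score vs DMSO wells is averaged over experiments.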
row,Compound,cell shape (Z-score)
1,CCOc1cc2ncc(C#N)c(Nc3ccc(OCc4ccccn4)c(Cl)c3)c2cc1NC(=O)/C=C/CN(C)C,0.0624
2,CCCCCCCCCCC(C)(C)C(=O)Nc1c(OC)cc(OC)cc1OC,-3.18
3,CC[C@]1(O)C[C@@H]2CN(CCc3c([nH]c4ccccc34)[C@@](C(=O)OC)(c3cc4c(cc3OC)N(C)[C@H]3[C@@](O)(C(=O)OC)[C@H](OC(C)=O)[C@]5(CC)C=CCN6CC[C@]43[C@@H]65)C2)C1,6.51
4,NC(=O)Nc1cc(-c2cccc(F)c2)sc1C(=O)N[C@H]1CCCNC1,7.81
5,C[C@@H]1O[C@@H](Oc2cc(O)c3c(=O)c(O[C@@H]4O[C@@H](C)[C@H](O[C@@H]5O[C@@H](C)[C@H](O)[C@@H](O)[C@H]5O)[C@@H](O)[C@H]4O)c(-c4ccc(O)cc4)oc3c2)[C@H](O)[C@H](O)[C@H]1O,5.9
6,Cn1cnc(-c2cc3nccc(Oc4ccc(NC(=S)NC(=O)Cc5ccccc5)cc4F)c3s2)c1,3.19
7,Cc1nc(Nc2ncc(C(=O)Nc3c(C)cccc3Cl)s2)cc(N2CCN(CCO)CC2)n1,19.8
8,CC1(C)CCC(CN2CCN(c3ccc(C(=O)NS(=O)(=O)c4ccc(NCC5CCOCC5)c([N+](=O)[O-])c4)c(Oc4cnc5[nH]ccc5c4)c3)CC2)=C(c2ccc(Cl)cc2)C1,4.11
9,O=C(CCCCCCC(=O)Nc1ccccc1)NO,-0.801
10,CC(C)(C)n1nc(-c2cccc3ccccc23)c2c(N)ncnc21,6.74
11,Nc1ncnc2n[nH]c(Nc3ccc(F)cc3)c12,3.71
12,OC[C@H](Cc1ccccc1)Nc1nc(Oc2ccc3c(c2)CCC3)nc2c1ncn2Cc1ccc(-c2ccccc2)cc1,7.52
13,Oc1cccc(O)c1,-3.74
14,COCc1c(C(C)C)nc(C(C)C)c(/C=C/[C@@H](O)C[C@@H](O)CC(=O)O)c1-c1ccc(F)cc1,9.45
15,CNC(=O)c1ccccc1Sc1ccc2c(/C=C/c3ccccn3)n[nH]c2c1,8.44 and 13.2
16,Cn1cncc1[C@@](N)(c1ccc(Cl)cc1)c1ccc2c(c1)c(-c1cccc(Cl)c1)cc(=O)n2C,-0.763
17,CCCCCCOc1ccccc1C(N)=O,3.38
18,O=S(=O)(c1cccc2cnccc12)N1CCNCC1,3.08
19,C=C(c1ccc(C(=O)O)cc1)c1cc2c(cc1C)C(C)(C)CCC2(C)C,8.49
20,O=C(OC1C=C(CO)C2C(OC3OC(CO)C(O)C(O)C3O)OC=CC12O)c1ccc(O)cc1 (stereo not given),3.32
21,[O-][NH2+]c1ccc(O)c2ncccc12,-6.06
22,COc1cc2nccc(Oc3ccc(NC(=O)Nc4cc(C)on4)c(Cl)c3)c2cc1OC,7.92
23,COc1cccc2c1C(=O)c1c(O)c3c(c(O)c1C2=O)C[C@@](O)(C(=O)CO)C[C@@H]3O[C@H]1C[C@H](N)[C@H](O)[C@H](C)O1,22
24,O=C(O[C@@H]1Cc2c(O)cc(O)cc2O[C@@H]1c1cc(O)c(O)c(O)c1)c1cc(O)c(O)c(O)c1,-2.7
25,C#C[C@]1(O)CC[C@H]2[C@@H]3CCC4=Cc5oncc5C[C@]4(C)[C@H]3CC[C@@]21C,-4.38
26,Nc1nc(Nc2ccc3c(c2)CCC(N2CCCC2)CC3)nn1-c1cc2c(nn1)-c1ccccc1CCC2 (stereo not given),-4.94

# Same assay, conditions: 5 µM; 24 h; macrophage state: M2-polarized (IL-4 + IL-13), cytokines present during treatment
row,Compound,cell shape (Z-score)
1,CC1=CC(=O)c2ccccc2C1=O,-2.13
2,COC(=O)C[C@@H]1C(C(=O)O)=CO[C@@H](O[C@@H]2O[C@H](CO)[C@@H](O)[C@H](O)[C@H]2O)/C1=C\COC(=O)/C=C/c1ccccc1,-7.78
3,C=C(NC(=O)C(=C)NC(=O)c1csc(C2=N[C@@H]3c4csc(n4)[C@H]4NC(=O)c5csc(n5)[C@H]([C@](C)(O)[C@@H](C)O)NC(=O)[C@H]5CSC(=N5)/C(=C/C)NC(=O)[C@H]([C@@H](C)O)NC(=O)c5csc(n5)[C@]3(CC2)NC(=O)[C@H](C)NC(=O)C(=C)NC(=O)[C@H](C)NC(=O)[C@H]([C@@H](C)CC)N[C@@H]2C=Cc3c([C@H](C)O)cc(nc3[C@H]2O)C(=O)O[C@@H]4C)n1)C(N)=O [Thiostrepton.2mM],-5.55
4,O=C1NC(=O)/C(=C/c2ccc3nccc(-c4ccncc4)c3c2)S1,-2.56
5,CC(=O)O[C@H]1C(=O)[C@@]2(C)[C@H]([C@H](OC(=O)c3ccccc3)[C@]3(O)C[C@H](OC(=O)[C@H](O)[C@@H](NC(=O)c4ccccc4)c4ccccc4)C(C)=C1C3(C)C)[C@]1(OC(C)=O)CO[C@@H]1C[C@@H]2O,-14.3 and -18.7
6,CN(C)c1ccc(C(=C2C=CC(=[N+](C)C)C=C2)c2ccc(N(C)C)cc2)cc1,-9.83
7,C=C1C(=O)O[C@H]2[C@H]1CC/C(C)=C/CC[C@@]1(C)O[C@@H]21 [Parthenolide],-1.29
8,CC(=O)N[C@@H](C(=O)O[C@H]1CCC(C)(C)[C@@H]2CCC3=C(COC3=O)[C@@]12C)C(C)C,-0.761
9,C=C1C(=O)OC2CC3(C)CCC=C(CO)C3CC12 (stereo not given),-5.59
10,C=C(NC(=O)C(=C)NC(=O)c1csc(C2=N[C@@H]3c4csc(n4)[C@H]4NC(=O)c5csc(n5)[C@H]([C@](C)(O)[C@@H](C)O)NC(=O)[C@H]5CSC(=N5)/C(=C/C)NC(=O)[C@H]([C@@H](C)O)NC(=O)c5csc(n5)[C@]3(CC2)NC(=O)[C@H](C)NC(=O)C(=C)NC(=O)[C@H](C)NC(=O)[C@H]([C@@H](C)CC)N[C@@H]2C=Cc3c([C@H](C)O)cc(nc3[C@H]2O)C(=O)O[C@@H]4C)n1)C(N)=O,-11
11,CC(CCCCC(=O)Nc1ccc(C(F)(F)F)cc1)NCCc1cnc[nH]1 (stereo not given),-6.34
12,COCCCOc1ccnc(C[S+]([O-])c2nc3ccccc3[nH]2)c1C (stereo not given),1.52
13,COC(=O)Nc1nc2ccc(C(=O)C3CC3)cc2[nH]1,-16.3
14,O=C(CCCc1ccc(-c2ccccc2F)cc1)Nc1ccc(O)cc1,-9.79
